# Assay results: PubChem BioAssay (NCATS)
# Active and inactive are the calls of the source. Calls follow the shape of the dose curve; as a rule, active = well fitted curve in the direction sought with a large enough effect; inactive = no such curve, though single readings can be large or run the other way.
# Target: Alpha-galactosidase A (Homo sapiens) (UniProt P06280)
# Assay: Counterscreen for Glucocerebrosidase Inhibitors: qHTS Assay for Human alpha-Galactosidase at pH 4.5 (AID 992)
# Conditions: purified enzyme, fluorogenic substrate; series mostly up to 76.9 µM
# Source text: NIH Chemical Genomics Center [NCGC]
# NIH Molecular Libraries Screening Centers Network [MLSCN]
# PI Name: Zheng, Wei [NIH]
# Alpha-galactosidase is a homodimeric glycoprotein that hydrolyzes the terminal alpha-galactosyl moieties from glycolipids and glycoproteins. Deficiency of this enzyme results in Fabry Disease with progressive accumulation of globotriaosylceramide and other glycosphingolipids in vascular endothelial cells that causes renal failure, myocardial infarction and stroke, and premature death in patients. It has reported that the improper folding and trafficking of alpha-galactosidase resulted from the genetic mutations may account for a significant numbers of Fabry patients. […] We optimized this alpha-galactosidase assay in 1536-well plate format for identifying the novel small molecule inhibitors with the structures other than the sugar analogs in order to develop the new pharmacological chaperones.
# NCGC Assay Protocol Summary:
# This is a fluorogenic enzyme assay with 4-Methylumbelliferyl alpha-D-galactopyranoside as the substrate and human […] as the enzyme preparation. Upon the hydrolysis of this fluorogenic substrate, the resulting product, […]. 4-Methyllumbelliferone, can be excited at 365 nm and emits at 440 nm which can be detected by a standard fluorescence plate reader. Data were normalized to the controls for basal activity (without enzyme) and 100% activity (with enzyme). In the AC50 values were determined from concentration-response data modeled with the standard Hill equation.
# Assay buffer: 50 mM citric acid, 0.005% Tween-20, pH 4.5. (pH 4.5 is an optimal condition for this enzyme assay)
# 1536-well assay protocol for the human alpha-galactosidase:
# (1) Add 2 ul/well of enzyme (2 nM final)
# (2) Add 23 nL compounds in DMSO solution. The final titration was 0.7 nM to 77 uM.
# (3) Add 1 ul of substrate (80 uM final)
# (4) Incubate at room temperature for 20 min.
# (5) Add 2 ul stop solution (1M NaOH and 1M Glycine mixture, pH 10)
# (6) Detect the assay plate in a ViewLux plate reader (PerkinElmer) with Ex=365 nm and Em=440nm.
# Keywords: Alpha-galactosidase, Fabry Disease, pharmacological chaperone, chaperone therapy, high throughput screening, alpha-galactosidase inhibitor, MLSMR, MLSCN, NIH Roadmap, qHTS and NCGC
# Alpha-galactosidase A (Homo sapiens), sequence (P06280 whole entry, looked up): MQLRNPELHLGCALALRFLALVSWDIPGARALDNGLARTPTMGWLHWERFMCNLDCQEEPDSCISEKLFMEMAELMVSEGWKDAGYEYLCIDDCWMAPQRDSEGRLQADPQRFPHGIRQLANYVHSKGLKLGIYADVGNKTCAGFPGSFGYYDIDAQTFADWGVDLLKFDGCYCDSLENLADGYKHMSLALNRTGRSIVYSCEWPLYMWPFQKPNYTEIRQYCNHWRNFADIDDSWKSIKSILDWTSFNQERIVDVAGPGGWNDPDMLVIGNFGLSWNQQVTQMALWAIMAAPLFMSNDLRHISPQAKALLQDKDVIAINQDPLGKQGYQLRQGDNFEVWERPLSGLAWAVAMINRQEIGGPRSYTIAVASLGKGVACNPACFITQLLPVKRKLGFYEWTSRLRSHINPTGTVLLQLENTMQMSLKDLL
row,SMILES,outcome
1,O=C1OC(=O)[C@@H]2[C@@H]1[C@@H]1CC[C@H]2O1,inactive
2,OC[C@@H]1O[C@@H](n2cnc3c(NC4CCCC4)ncnc32)[C@@H](O)[C@H]1O,inactive
3,CNC(=O)[C@@H]1O[C@@H](n2cnc3c(NCc4ccc(N)cc4)ncnc32)[C@@H](O)[C@H]1O,inactive
4,Oc1ccc([C@@H]2CNCCc3c2cc(O)c(O)c3Cl)cc1,inactive
5,COc1cc2c(cc1O)CC[C@@H]1[C@@H]2CC[C@@]2(C)[C@H](O)CC[C@H]12,inactive
6,CN1[C@@H]2CC[C@H]1CC(NC(=O)c1nn(C)c3ccccc13)C2 (stereo not given in full),inactive
7,CC(C)[C@@H]1NC(=O)[C@H](CCCCN)NC(=O)[C@H](Cc2c[nH]c3ccccc23)NC(=O)[C@H](Cc2ccc(O)cc2)NC(=O)[C@H](C)N(C)C(=O)[C@H](Cc2ccccc2)NC1=O,inactive
8,C[C@H](O)[C@H](O)[C@@H]1CNc2nc(N)[nH]c(=O)c2N1,inactive
9,COc1cc([C@H](O)C(=O)O)ccc1O,inactive
10,COc1ccc(CCN(C)CCC[C@@](C#N)(c2cc(OC)c(OC)c(OC)c2)C(C)C)cc1OC,inactive
11,Nc1nc(Cl)nc2c1ncn2[C@@H]1O[C@@H](COP(=O)(O)OP(=O)(O)OP(=O)(O)O)[C@@H](O)[C@H]1O,inactive
12,CN[C@@H](CC(C)C)C(=O)N[C@@H]1C(=O)N[C@H](CC(N)=O)C(=O)N[C@H]2C(=O)N[C@H]3C(=O)N[C@H](C(=O)N[C@H](C(=O)O)c4cc(O)cc(O)c4-c4cc3ccc4O)[C@H](O)c3ccc(c(Cl)c3)Oc3cc2cc(c3O[C@@H]2O[C@@H](CO)[C@@H](O)[C@@H](O)[C@H]2O[C@H]2C[C@](C)(N)[C@H](O)[C@H](C)O2)Oc2ccc(cc2Cl)[C@@H]1O,inactive
13,CC(=O)[C@@H]1CC[C@@H]2[C@@H]3CC=C4C[C@H](OS(=O)(=O)O)CC[C@@]4(C)[C@H]3CC[C@]21C,inactive
14,COc1ccccc1OC[C@H](O)CN1CCN(CC(=O)Nc2c(C)cccc2C)CC1,inactive
15,CSC(N)=NCCC[C@@H](N)C(=O)O,inactive
16,CNC(=O)[C@@H]1O[C@@H](n2cnc3c(N)ncnc32)[C@@H](O)[C@H]1O,inactive
17,CSc1nc(N)c2ncn([C@@H]3O[C@@H](COP(=O)(O)OP(=O)(O)OP(=O)(O)O)[C@@H](O)[C@H]3O)c2n1,inactive
18,COc1cc([C@@H](O)CO)ccc1OS(=O)(=O)O,inactive
19,COC(=O)[C@H]1[C@H]2C[C@H]3c4[nH]c5ccccc5c4CCN3C[C@@H]2CC[C@@H]1O,inactive
20,NC(=O)C1=CN([C@@H]2O[C@@H](COP(=O)(O)OP(=O)(O)OC[C@@H]3O[C@H](n4cnc5c(N)ncnc54)[C@@H](OP(=O)(O)O)[C@@H]3O)[C@H](O)[C@@H]2O)C=CC1,inactive

row,SMILES,outcome
1,CN1CCc2c(cc(O)c(O)c2Cl)[C@H](c2cccc(Cl)c2)C1,inactive
2,Nc1ncnc2c1nc(Br)n2[C@@H]1O[C@H]2COP(=O)(O)O[C@@H]2[C@H]1O,inactive
3,CCCCCCCCCCCCCCC/C=C\[C@H](O)[C@@H](NC(=O)CCCCCCCCCCCCC)OC (tested in a mixture with another compound),inactive
4,COc1cc2nc(N3CCN(C(=O)OCc4ccccc4)[C@H](C(=O)NC(C)(C)C)C3)nc(N)c2cc1OC,inactive
5,OC[C@@H]1O[C@@H](n2cnc3c(NC4CCCCC4)ncnc32)[C@@H](O)[C@H]1O,inactive
6,C[C@@H]1O[C@@H](n2cc(F)c(=O)[nH]c2=O)[C@H](O)[C@@H]1O,inactive
7,Nc1ncnc2c1ncn2[C@@H]1O[C@@H](C(=O)NC2CC2)[C@H](O)[C@@H]1O,inactive
8,CN(C)C(=O)/N=N\C(=O)N(C)C,inactive
9,C=C(C)[C@@H]1CC=C(C(=O)O)CC1,inactive
10,CC[C@@H](CO)Nc1nc(NCc2ccccc2)c2ncn(C(C)C)c2n1,inactive
11,Cc1cccc(C)c1OC[C@@H](N)C(C)C,inactive
12,CN1CCc2cc(Cl)c(O)cc2[C@H](c2ccccc2)C1,inactive
13,C#C[C@H](N)CCC(=O)O,inactive
14,C=C/C(C)=C/[C@]1(C)SC(=O)C(C)=C1O,inactive
15,C[C@@H](Cc1ccccc1)Nc1ncnc2c1ncn2[C@@H]1O[C@@H](CO)[C@H](O)[C@@H]1O,inactive
16,N[C@@H]1C=CC=C(C(=O)O)C1,inactive
17,C[C@@H](CN1CCC(Cc2ccccc2)CC1)[C@H](O)c1ccc(O)cc1,inactive
18,Cc1cn([C@H]2C[C@H](N=[N+]=[N-])[C@H](CO)O2)c(=O)[nH]c1=O,inactive
19,NCC[C@H]1CCC[C@H](CCN)N1,inactive
20,O=C(O)CCCC[C@H]1CCSS1,inactive
